# PubChem BioAssay (NCI)
# Compounds without any hit were thinned out: in the full panel of roughly 79,000, 15% have a hit. Values without a mark were called inactive. Activity calls are given as the source filed them. No stated cut-off is given here; in the data, active means growth inhibition above about 70%; inactive means the rest.
# How the values were obtained:
# [1] = NCI Yeast Anticancer Drug Screen. Data for the rad52 strain (AID 147);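 further: 0% = growth of vehicle-treated control cultures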; settings: S. cerevisiae rad52 mutant growth inhibition, active compounds read high
# Method in brief: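 Inhibition of yeast growth, referenced to vehicle controls, was the measured output for a strain with defective DNA damage repair.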
# [2] = NCI Yeast Anticancer Drug Screen. Data for the wt1 strain (AID 149);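 further: 0% = growth of vehicle-treated wt1 cultures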; settings: S. cerevisiae wt1 strain (SPY 50644) growth inhibition, active compounds read high
# Method in brief: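 wt1 yeast, compound-treated; % growth inhibition vs vehicle control.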
# [3] = NCI Yeast Anticancer Drug Screen. Data for the rad50EPP+ strain (AID 151);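 further: 0% = growth of vehicle-treated control cultures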; settings: S. cerevisiae rad50 mutant strain, active compounds read high
# Method in brief: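 Genetically defined yeast (rad50EPP+, DNA damage repair alteration) is grown with compound, and inhibition of growth is expressed relative to vehicle-treated controls.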
# [4] = NCI Yeast Anticancer Drug Screen. Data for the mgt1 strain (AID 153); settings: S. cerevisiae mgt1 mutant growth inhibition, active compounds read high
# Method in brief: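 In the mgt1 strain, test compounds were added and growth inhibition was determined relative to vehicle-treated controls.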
# [5] = NCI Yeast Anticancer Drug Screen. Data for the rad50 strain (AID 155);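 further: 0% = growth of vehicle-only cultures of the same strain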; settings: S. cerevisiae rad50 strain growth inhibition, active compounds read high
# Method in brief: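 Genetically altered yeast (DNA repair pathway); compound treatment; growth inhibition vs vehicle ctrl.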
# [6] = NCI Yeast Anticancer Drug Screen. Data for the mec2-1 strain (AID 157); settings: S. cerevisiae mec2-1 strain, active compounds read high
# Method in brief: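 Each compound was tested on mec2-1 yeast, a strain altered in DNA damage repair or cell cycle control. Growth inhibition is reported relative to vehicle.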
# [7] = NCI Yeast Anticancer Drug Screen. Data for the rad14 strain (AID 159);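 further: 0% = growth of vehicle-treated control cultures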; settings: S. cerevisiae rad14 strain growth inhibition, active compounds read high
# Method in brief: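 Test compounds were applied to a repair-deficient yeast strain. Its growth was then compared with that of cultures given vehicle alone, and inhibition was expressed relative to those controls.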
# [8] = NCI Yeast Anticancer Drug Screen. Data for the sgs1 mgt1 strain (AID 161);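 further: 0% = growth of cultures given vehicle only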; settings: S. cerevisiae sgs1 mgt1 strain, active compounds read high
# Method in brief: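 Mutant yeast exposed to compound; growth scored against vehicle-only wells.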
# [9] = NCI Yeast Anticancer Drug Screen. Data for the CLN2oe strain (AID 163);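 further: 0% = growth of vehicle-only control cultures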; settings: S. cerevisiae CLN2oe strain, active compounds read high
# Method in brief: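 First, the altered yeast strain was treated with each compound; second, its growth was measured; finally, inhibition was derived by comparison with vehicle controls.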
# [10] = NCI Yeast Anticancer Drug Screen. Data for the cln2 rad14 strain (AID 165);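 further: 0% = growth equal to vehicle treated cultures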; settings: S. cerevisiae cln2 rad14 strain, active compounds read high
# Method in brief: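 Test compounds were added to cln2 rad14 yeast cultures; inhibition of growth was then determined by comparison with vehicle treatment.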
# [11] = NCI Yeast Anticancer Drug Screen. Data for the bub3 strain (AID 167); settings: S. cerevisiae bub3 mutant strain, active compounds read high
# Method in brief: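 Yeast carrying a defined mutation is treated with each compound, and growth is compared with that of vehicle-exposed cells to give inhibition.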
# [12] = NCI Yeast Anticancer Drug Screen. Data for the wt2 strain (AID 169);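 further: 0% = growth of vehicle-treated yeast cultures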; settings: S. cerevisiae wt2 strain growth inhibition, active compounds read high
# Method in brief: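 The panel's yeast strains carry defined changes in DNA repair or cell cycle genes. Each strain is grown with compound, and growth loss is scored relative to vehicle.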
# [13] = NCI Yeast Anticancer Drug Screen. Data for the mlh1 strain (AID 171);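 further: 0% = growth of vehicle-treated control cultures of the same strain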; settings: S. cerevisiae mlh1 strain growth inhibition, active compounds read high
# Method in brief: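 Inhibition values reflect reduced yeast growth in the presence of compound, referenced to vehicle controls, using a strain chosen for its alteration in DNA repair or cell cycle control.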
# [14] = NCI Yeast Anticancer Drug Screen. Data for the sgs1 strain (AID 173);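 further: 0% = growth of vehicle-only control cultures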; settings: S. cerevisiae sgs1 mutant, active compounds read high
# Method in brief: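 Vehicle-treated cultures served as reference for growth inhibition of a yeast strain altered in DNA damage repair or cell cycle control after compound exposure.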
# [15] = NCI Yeast Anticancer Drug Screen. Data for the mlh1 rad18 strain (AID 175); settings: S. cerevisiae mlh1 rad18 strain growth inhibition, active compounds read high
# Method in brief: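 Inhibition values reflect reduced growth of mutant yeast versus vehicle-treated controls following compound exposure; the mutations affect DNA damage repair.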
# [16] = NCI Yeast Anticancer Drug Screen. Data for the rad18 strain (AID 177); settings: S. cerevisiae rad18 mutant growth inhibition, active compounds read high
# Method in brief: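 Steps: expose repair-mutant yeast to compound; measure growth; express as inhibition relative to vehicle control.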
# [17] = at 5.0 µM (retest, dose inferred, filed as 0.5)
# [18] = at 50.0 µM (retest, dose inferred, filed as 5.0)
compound,measurement,setting,value
CC1(c2ccccc2)O[C@@H]2C[C@H]3[C@@H]4CCC5=CC(=O)C=C[C@]5(C)[C@@]4(F)[C@@H](O)C[C@]3(C)[C@]2(C(=O)CO)O1 (stereo partly drawn),growth inhibition,[1]; at 1.2 µM,-3%
same,growth inhibition,[1]; at 3.7 µM,-2%
same,growth inhibition,[1]; at 11.0 µM,6%
same,growth inhibition,[1]; at 33.0 µM,62%
same,growth inhibition,[1]; at 100.0 µM,98% (active)
same,growth inhibition,[2]; at 1.2 µM,0%
same,growth inhibition,[2]; at 3.7 µM,6%
same,growth inhibition,[2]; at 11.0 µM,3%
same,growth inhibition,[2]; at 33.0 µM,24%
same,growth inhibition,[2]; at 100.0 µM,94% (active)
same,growth inhibition,[3]; at 1.2 µM,3%
same,growth inhibition,[3]; at 3.7 µM,3%
same,growth inhibition,[3]; at 11.0 µM,7%
same,growth inhibition,[3]; at 33.0 µM,11%
same,growth inhibition,[3]; at 100.0 µM,23%
same,growth inhibition,[4]; at 1.2 µM,-2%
same,growth inhibition,[4]; at 3.7 µM,-5%
same,growth inhibition,[4]; at 11.0 µM,-5%
same,growth inhibition,[4]; at 33.0 µM,53%
same,growth inhibition,[4]; at 100.0 µM,98% (active)
same,growth inhibition,[5]; at 1.2 µM,-2%
same,growth inhibition,[5]; at 3.7 µM,0%
same,growth inhibition,[5]; [17],15%
same,growth inhibition,[5]; at 11.0 µM,6%
same,growth inhibition,[5]; at 33.0 µM,51%
same,growth inhibition,[5]; [18],35%
same,growth inhibition,[5]; at 50.0 µM,92.7% (active)
same,growth inhibition,[5]; at 100.0 µM,97% (active)
same,growth inhibition,[6]; at 1.2 µM,3%
same,growth inhibition,[6]; at 3.7 µM,5%
same,growth inhibition,[6]; [17],1%
same,growth inhibition,[6]; at 11.0 µM,10%
same,growth inhibition,[6]; at 33.0 µM,41%
same,growth inhibition,[6]; [18],8%
same,growth inhibition,[6]; at 50.0 µM,91.2% (active)
same,growth inhibition,[6]; at 100.0 µM,98% (active)
same,growth inhibition,[7]; at 1.2 µM,-2%
same,growth inhibition,[7]; at 3.7 µM,2%
same,growth inhibition,[7]; at 11.0 µM,11%
same,growth inhibition,[7]; at 33.0 µM,75% (active)
same,growth inhibition,[7]; at 100.0 µM,99% (active)
same,growth inhibition,[8]; [17],2%
same,growth inhibition,[8]; [18],33%
same,growth inhibition,[8]; at 50.0 µM,92.1% (active)
same,growth inhibition,[9]; at 1.2 µM,-5%
same,growth inhibition,[9]; at 3.7 µM,-11%
same,growth inhibition,[9]; at 11.0 µM,-4%
same,growth inhibition,[9]; at 33.0 µM,53%
same,growth inhibition,[9]; at 100.0 µM,98% (active)
same,growth inhibition,[10]; [17],6%
same,growth inhibition,[10]; [18],15%
same,growth inhibition,[10]; at 50.0 µM,95.8% (active)
same,growth inhibition,[11]; at 1.2 µM,-3%
same,growth inhibition,[11]; at 3.7 µM,-10%
same,growth inhibition,[11]; [17],-11%
same,growth inhibition,[11]; at 11.0 µM,-4%
same,growth inhibition,[11]; at 33.0 µM,21%
same,growth inhibition,[11]; [18],10%
same,growth inhibition,[11]; at 50.0 µM,90.9% (active)
same,growth inhibition,[11]; at 100.0 µM,95% (active)
same,growth inhibition,[12]; at 1.2 µM,1%
same,growth inhibition,[12]; at 3.7 µM,-1%
same,growth inhibition,[12]; at 11.0 µM,-2%
same,growth inhibition,[12]; at 33.0 µM,60%
same,growth inhibition,[12]; at 100.0 µM,98% (active)
same,growth inhibition,[13]; at 1.2 µM,-1%
same,growth inhibition,[13]; at 3.7 µM,2%
same,growth inhibition,[13]; at 11.0 µM,5%
same,growth inhibition,[13]; at 33.0 µM,66%
same,growth inhibition,[13]; at 100.0 µM,96% (active)
same,growth inhibition,[14]; at 1.2 µM,0%
same,growth inhibition,[14]; at 3.7 µM,3%
same,growth inhibition,[14]; at 11.0 µM,10%
same,growth inhibition,[14]; at 33.0 µM,62%
same,growth inhibition,[14]; at 100.0 µM,97% (active)
same,growth inhibition,[15]; [17],-4%
same,growth inhibition,[15]; [18],56%
same,growth inhibition,[15]; at 50.0 µM,96.2% (active)
same,growth inhibition,[16]; at 1.2 µM,-1%
same,growth inhibition,[16]; at 3.7 µM,4%
same,growth inhibition,[16]; at 11.0 µM,21%
same,growth inhibition,[16]; at 33.0 µM,76% (active)
same,growth inhibition,[16]; at 100.0 µM,98% (active)
